Assay results from PubChem BioAssay AID865 (The Scripps Research Institute Molecular Screening Center, 2007).
The other results are listed elsewhere or left out. Unmarked numbers belong to inactive results. Calls of active or inactive are those of the source.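 Rule for the calls: active = activation above the screen-wide mean activation plus 3 SD (cut at about 8% in these data); inactive = the rest.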

Test: activators of NFAT-driven beta-lactamase reporter, confirmation, counter-screen for GALR2 agonist project, CHO NFAT-bla cells, FRET readout (AID 865);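 note: 0% = DMSO with PBS wells and 100% = thapsigargin positive control wells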
Details: at 5.6 µM, hits give high values
`Cc1csc(NC(=O)c2ccc(-c3ccc(Cl)cc3Cl)o2)n1` gave an activation of 0.5%. With `CCN(C(=O)CSc1ncn[nH]1)c1cccc2ccccc12` the activation was -1.97%. `CC(=O)Oc1ccc(C(C)=O)c2c1OCCO2` showed an activation of -1.79%. For `Cc1ccc(Cc2c(C)nc3nc(SCC(=O)NCCN4CCOCC4)nn3c2C)cc1`, the activation was -0.81%. With `Cc1ccc(CCC(=O)Nc2ncc(Cc3cc(Cl)ccc3Cl)s2)o1` the activation was 13.5% (active). With `CC/C(C)=N/Nc1nc2sc3c(c2c(=O)[nH]1)CC(C)(C)OC3` the activation was -1.22%. Compound `OC(COc1cccc2ccccc12)CN1CCN(c2ccccn2)CC1` (stereo unspecified) has an activation of 0.34%. With `Cn1c(=O)oc2cc(S(=O)(=O)N3CCC(C(=O)Nc4ccc(OC(F)(F)F)cc4)CC3)ccc21` the activation was 1.18%. For `COc1cc(SC#N)ccc1N=Cc1c(C)[nH]n(-c2ccc(C)cc2)c1=O`, the activation was 9.72% (active). For `CCOc1ccc2nc(Nc3nc4ccc(NC(C)=O)cc4s3)sc2c1`, the activation was 59.5% (active). `COC(=O)c1ccc(NC(=O)C(C)N2C(=O)c3ccccc3C2=O)cc1` (stereo unspecified) gave an activation of -1.44%. For `O=[N+]([O-])c1ccccc1SNc1ccccn1`, the activation was -1.98%. Compound `COCCN(CCOC)S(=O)(=O)c1ccc(C(=O)Nc2nc3c(s2)CCc2ccccc2-3)cc1` has an activation of 2.54%. For `O=C1COc2ccc(NC(=O)N3CCN(c4ccc(F)cc4)CC3)cc2N1`, the activation was -0.56%. For `COc1ccccc1N1N=C(c2cccs2)CC1c1ccccc1` (stereo unspecified), the activation was 6.25%. Compound `CC1(C)CC(=O)C=C(NCCN2CCNCC2)C1` has an activation of -2.3%. `CCOc1ccc(C(O)Cn2c(=N)n(CCN3CCCCC3)c3ccccc32)cc1` (stereo unspecified) showed an activation of -2.38%. For `C=CCN(CC=C)S(=O)(=O)c1ccc(C(=O)Nc2nc3c(s2)CCc2ccccc2-3)cc1`, the activation was 1.61%. With `O=c1oc2cc(O)ccc2cc1-c1ccc(F)cc1` the activation was 7.16%. With `COc1ccc(C(=O)CN2C(=O)NC(C)(c3ccc(C)cc3)C2=O)cc1OC` (stereo unspecified) the activation was -1.81%. Work on `O=C(NC(=S)Nc1ccc(NC(=O)c2cccs2)cc1)c1ccc([N+](=O)[O-])cc1` yielded an activation of -1.18%. `COc1ccc(Nc2oc(-c3ccccc3Cl)nc2C#N)cc1` gave an activation of -0.84%. Work on `CC(=O)N(Cc1cccs1)C1CCOC(C)(C)C1` (stereo unspecified) yielded an activation of -3.67%. For `Fc1ccc(N2N=C(c3cccs3)CC2c2ccco2)c(F)c1` (stereo unspecified), the activation was 0.42%. Compound `C=CCn1c(Oc2ccc(C(=O)OC)cc2)nc2c1c(=O)n(C)c(=O)n2C` has an activation of -0.9%. In the case of `CCCOc1ccc(C(=O)C(CCC(CNCC)C(=O)c2ccc(OCCC)cc2)CNCC)cc1` (stereo unspecified), the activation is reported as 0.75%.
